In the library only some 4.7% were active in any assay of this set; here they are far more common.
DSG3 Ab inh = blocks pemphigus antibody binding to human desmoglein-3. 0.48% of 310,000 active. DSG3-coupled beads, scFv-anti-DSG3-GFP binding, flow cytometry; active compounds read low. binding (percent of control), % at 10 µM. P32926;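 active means binding more than 3 SD below its plate's average and above zero; inconclusive means below that plate limit but binding exactly zero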;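 further: hits lower antibody fragment binding to DSG3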
Target sequence (P32926 whole entry, looked up, the tested form may be a part): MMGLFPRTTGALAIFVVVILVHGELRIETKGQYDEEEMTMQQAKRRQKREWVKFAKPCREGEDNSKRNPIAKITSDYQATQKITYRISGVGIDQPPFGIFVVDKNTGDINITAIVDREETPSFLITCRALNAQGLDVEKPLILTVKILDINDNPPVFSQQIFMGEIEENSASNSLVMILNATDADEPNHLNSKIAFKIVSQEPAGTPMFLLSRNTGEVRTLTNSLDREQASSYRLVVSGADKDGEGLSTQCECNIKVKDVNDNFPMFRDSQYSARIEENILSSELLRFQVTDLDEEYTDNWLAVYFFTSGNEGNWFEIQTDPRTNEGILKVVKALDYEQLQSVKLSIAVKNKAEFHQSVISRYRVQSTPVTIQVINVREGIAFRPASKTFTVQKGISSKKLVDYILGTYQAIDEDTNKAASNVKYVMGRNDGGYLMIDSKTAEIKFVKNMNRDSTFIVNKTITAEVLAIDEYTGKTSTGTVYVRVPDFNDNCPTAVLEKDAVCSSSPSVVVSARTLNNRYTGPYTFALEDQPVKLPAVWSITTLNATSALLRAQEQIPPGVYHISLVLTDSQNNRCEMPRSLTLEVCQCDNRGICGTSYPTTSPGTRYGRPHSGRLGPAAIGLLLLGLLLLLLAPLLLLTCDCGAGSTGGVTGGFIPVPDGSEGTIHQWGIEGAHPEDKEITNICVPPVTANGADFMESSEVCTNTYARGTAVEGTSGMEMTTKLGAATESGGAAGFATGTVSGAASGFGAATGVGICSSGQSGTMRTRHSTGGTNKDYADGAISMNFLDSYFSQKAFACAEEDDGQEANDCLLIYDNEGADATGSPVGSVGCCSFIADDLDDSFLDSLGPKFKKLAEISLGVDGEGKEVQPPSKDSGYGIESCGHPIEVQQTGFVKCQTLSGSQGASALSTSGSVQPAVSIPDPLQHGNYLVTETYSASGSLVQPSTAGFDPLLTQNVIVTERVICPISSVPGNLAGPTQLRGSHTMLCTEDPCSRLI
ADAM10 inh = inhibitors of human ADAM10; recombinant ADAM10, EDANS/DABCYL FRET peptide cleavage, 3 h; 0.62% of 370,000 active; O14672; inhibition, % at 7 µM;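 active means inhibition above a per-campaign cutoff equal to the mean of compounds falling between control-based bounds plus 3 SD, cut at about 20% in these data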;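 further: 0% = DMSO wells while the 100% control is not disclosed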
rCAG RNA binder = molecules binding r(CAG) RNA repeats; inhibition, % at 3 µM; r(CAG) RNA repeat, TO-PRO-1 dye displacement fluorescence; 1.3% of 370,000 active;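 active means inhibition above the plate cutoff, the mean of all test compounds on that plate plus 3 SD, cut at about 35% in these data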;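 further: 0% = DMSO alone and 100% = 100 µM mitoxantrone as full dye displacement; higher means more dye released from RNA so lower well fluorescence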
ADAM17 inh = ADAM17 inhibition, QFRET primary screen. P78536. recombinant ADAM17, EDANS/DABCYL FRET peptide cleavage. inhibition, % at 6.95 µM. 0.83% of 370,000 active;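 active means inhibition above the mean of compounds lying between control limits plus 3 SD, set per campaign, cut at about 8.5% in these data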;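 further: 0% = DMSO-only wells as the low control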
MPTP block = permeability transition pore inhibition; isolated mouse mitochondria, Ca2+ swelling absorbance, 30 min; inhibition, % at 10 µM; 1.4% of 360,000 active; AID 602449;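 active means inhibition of 50% or more, scaled per plate between neutral and stimulator controls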;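 further: 0% = DMSO wells given calcium and 100% = 1 mM EGTA wells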
KLK7 zymogen act = activates the human kallikrein-7 zymogen | P49862 | purified proKLK7, EDANS-DABCYL substrate fluorescence; 100% is mature enzyme control, 0% vehicle | activation, % at 7 µM | 0.9% of 370,000 active | AID 652039;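 active means activation above the mean of all tested compounds plus 3 SD, computed per campaign excluding outliers beyond control limits, cut at about 13% in these data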
proKLK7 act conf = confirmation of human kallikrein-7 zymogen activators. AID 686949. shares compounds with KLK7 zymogen act. purified proKLK7, EDANS-DABCYL substrate fluorescence; scaled: vehicle 0, mature enzyme 100. activation, % at 7 µM. 68% of 3,200 active;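 active means activation, as change over the incubation, above the mean of all tested compounds plus 3 SD, cut at about 13% in these data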
EDANS interfere = fluorescence interference counter-screen for KLK7 activators; shares compounds with KLK7 zymogen act; EDANS-DABCYL substrate fluorescence interference, no enzyme, 4 h; solvent 0%, active enzyme control 100%; activation, % at 7 µM; 80% of 3,200 active;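 active means activation above the all-compound mean plus 3 SD, ignoring values outside control-based bounds, cut at about 4.8% in these data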;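 further: value is the 4 h activation minus the activation read at time zero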
The depositor's hits bear a star; i = inactive; ? = inconclusive; nt = not tested or not shown; ! = not confirmed by another sample.

SMILES	DSG3 Ab inh	ADAM10 inh	rCAG RNA binder	ADAM17 inh	MPTP block	KLK7 zymogen act	proKLK7 act conf	EDANS interfere
Cc1cccc(NC(=O)c2cccc(NS(=O)(=O)c3ccc(Cl)cc3)c2)c1	100.6	nt	nt	nt	-0.4	nt	nt	nt
O=C(N/N=C/c1ccccc1Br)c1ccc(CSc2cccc3cccnc23)cc1	104.2	-68.6	6.3	-21.4	3.3	-0.9	nt	nt
Cc1coc2c(C)c3oc(=O)c(CCC(=O)N[C@@H](C)C(=O)N[C@@H](Cc4ccccc4)C(=O)O)c(C)c3cc12	91.0	-479.8	31.1	-120.2	1.0	22.6*	41.0*	36.5*
COc1ccccc1CN1C(=O)[C@@H]2Cc3c([nH]c4ccccc34)C(C)(C)N2C1=O	104.2	0.6	-0.3	3.0	-0.7	1.0	nt	nt
CC(=O)Nc1c(-c2ccccc2)nc2ncccn12	103.9	i	0.5	-287.2	-2.6	22.1*	60.1*	57.1*
CC(C)n1cc(/C=N/Nc2ccc(Cl)c(C(=O)O)c2)c2ccccc21	106.3	nt	nt	nt	0.2	nt	nt	nt
COCC(=O)N(C)c1nnc(-c2cnc(C)cn2)s1	102.5	-14.8	-0.7	-8.1	0.1	16.6*	69.9*	81.4*
CCN(C(=O)c1cccc(NC(=O)c2ccccc2)c1)C1CCCCC1	100.3	-6.1	-6.0	4.5	0.7	0.8	nt	nt
Cc1ccc(NC(=O)Cn2cnc3ccccc32)cc1C	92.4	-3.9	-3.3	-0.6	-1.1	-0.2	nt	nt
Cc1nc2ccc(S(=O)(=O)NCC(=O)N(C)Cc3ccccc3F)cc2s1	nt	-9.5	-0.2	-3.8	nt	-0.3	nt	nt
CCN(C1=NS(=O)(=O)c2ccccc21)N(CC)S(=O)(=O)c1ccc(C)cc1	98.6	8.5	-1.4	-2.1	1.6	0.3	nt	nt
O=c1c2cn(Cc3ccccc3)c3ccccc3c-2nn1Cc1ccc(F)cc1Cl	88.2	1.9	-0.1	-1.6	1.1	0.0	nt	nt
COc1ccc(OC)c(/C=N/NC(=O)C(O)c2ccccc2)c1 (centres undefined)	113.1	i	-3.5	i	-1.0	40.5*	34.2*	35.9*
CCC(C)NC(=O)CN1c2cccc3cccc(c23)S1(=O)=O (centres undefined)	102.8	-180.9	-3.9	-73.5	0.5	14.2*	6.5	9.6*
Cc1ccc(S(=O)(=O)N2C[C@H]3C(=O)C[C@@H](c4ccccc4)N(S(=O)(=O)c4ccccc4)[C@H]3C[C@H]2c2ccccc2)cc1	nt	-1.6	11.1	1.5	1.5	-0.8	nt	nt
CC1(C)CC(=O)c2cc(OCC(=O)NCCCN3CCN(c4ccc(F)cc4)CC3)ccc2O1	98.3	-366.3	-8.1	-107.2	0.0	16.6*	4.0	2.0
COc1ccc(CC(=O)N2CCc3cc(OC)c(OC)cc3C2O)cc1OC (centres undefined)	92.8	-63.8	-0.2	-28.2	-0.5	14.1*	4.6	4.1*
Nc1nc(NCc2ccco2)nc(Nc2ccccc2)c1[N+](=O)[O-]	114.0	11.5	4.1	1.3	2.8	0.1	nt	nt
O=C(Cc1cccs1)N[C@@H]1c2ccccc2CC[C@@H]1OCc1ccccc1	101.5	-13.2	-0.7	-2.6	-1.5	0.1	nt	nt
CCc1cc2c(=O)c(-c3ccc4c(c3)OCCO4)coc2c(CN2CCCCC2C)c1O (centres undefined)	106.7	i	18.1	-298.4	0.4	16.3*	-95.6	-102.4
CCN(CC)S(=O)(=O)c1ccc(NS(=O)(=O)c2ccc3oc(=O)[nH]c3c2)cc1	106.9	3.1	7.9	0.7	-1.4	0.1	nt	nt
Cc1ccc([C@H]2C[C@]34CN(Cc5ccccc5)S(=O)(=O)[C@H]3C[C@H]2O4)cc1	nt	-5.1	0.1	-4.2	nt	0.2	nt	nt
CCCCc1cc(=O)oc2cc(O)cc(O)c12	102.3	i	4.9	i	-0.9	78.0*	69.7*	69.8*
C[C@H](CO)N1C[C@H](C)[C@H](CN(C)C(=O)Nc2ccc(F)cc2)OCc2ccccc2-c2c(n(C)c3ccccc23)C1=O	100.6	8.0	8.1	-0.5	-0.3	1.1	nt	nt
CNc1cncc(-c2cccc(C(=O)N(C)C)c2)n1	nt	i	0.8	i	-0.6	50.8*	60.2*	63.3*
SMILES	DSG3 Ab inh	ADAM10 inh	rCAG RNA binder	ADAM17 inh	MPTP block	KLK7 zymogen act	proKLK7 act conf	EDANS interfere
CC1=CC(c2ccccc2)n2nc(N3C(=O)c4ccccc4C3=O)nc2N1 (centres undefined)	77.1	i	9.7	-472.1	1.3	17.0*	8.3	8.0*
CC(=O)NN1C(=O)c2ccccc2NC1c1ccccc1F (centres undefined)	101.3	i	-2.1	-328.6	-0.2	29.0*	18.9*	17.9*
O=S1(=O)c2ccc(N3CCCC3)cc2Oc2ccccc2CN1Cc1cn(Cc2cccc(F)c2)nn1	nt	-1.8	13.2	-3.7	nt	-0.1	nt	nt
Nc1cccc2[nH]c(=O)c3ccccc3c12	90.8	i	11.7	-326.7	-1.7	20.4*	21.1*	21.1*
COc1ccc(NC(=O)CSc2n[nH]c(-c3ccccc3)n2)cc1S(N)(=O)=O	98.4	0.8	2.1	-5.9	-0.7	-0.5	nt	nt
C=CCn1c(=N)c(C(=O)NCCCOC)cc2c(=O)n3ccccc3nc21	104.5	i	3.0	i	0.4	136.4*	56.8*	66.8*
O=C(Nc1cccc(Cl)c1)NN(c1ccccc1)C1CCS(=O)(=O)C1 (centres undefined)	nt	-6.6	2.8	-1.7	nt	0.6	nt	nt
COC(=O)Cn1nnnc1-c1nc2cc(C)c(C)cc2[nH]c1=O	nt	i	4.9	-155.6	-0.9	-0.5	nt	nt
CCN1CCN(Cc2c(O)c(Cl)cc3c(C)cc(=O)oc23)CC1	102.0	i	1.3	i	1.7	70.7*	81.3*	79.6*
COc1ccc(C(=O)CC2OC(=O)c3c2ccc(OC)c3OC)cc1 (centres undefined)	113.5	-24.5	-0.3	-7.7	5.6	54.7*	59.1*	78.9*
O=C(CN(Cc1ccccc1)S(=O)(=O)c1ccccc1)N/N=C/c1ccccc1C(=O)O	99.5	4.0	17.6	-1.0	-0.8	0.8	nt	nt
COC(=O)c1cc(C(c2ccccc2O)C2CCC(C)(C)O2)n2ccccc12 (centres undefined)	nt	-189.6	3.4	-46.1	nt	35.8*	-35.5	-36.8
N=c1c(C(=O)NCC2CCCO2)cc2c(=O)n3ccccc3nc2n1Cc1cccnc1 (centres undefined)	105.2	i	-4.5	i	-2.2	134.0*	34.7*	32.9*
